“And” between values parts separate entries of the source, which are not always exact repeats. Equal values may be shown once. Where a structure was tested more than once in an assay, its records may differ in their call. The source made the active and inactive calls. Rule for the calls: active = hit-call score of the fitted dose curve at least 0.9, where 1 is the maximum; inactive = score below 0.9.
What was measured:
[1] = read-out: C-C motif chemokine 2 (Homo sapiens) (UniProt P13500); assay: BSK_KF3CT_MCP1: BioMAP Diversity Plus: KF3CT Assay for Monocyte Chemoattractant Protein 1 (MCP1/CCL2) Biomarker Activity (AID 2283073); conditions: primary human keratinocytes with fibroblasts; actives raise or lower the signal
Summary of the method: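 ELISA read-out of MCP-1, 24 h post-dose, in primary human skin keratinocytes co-cultured with fibroblasts. Parallel SRB staining monitors cytotoxicity; changes fitted both directions relative to DMSO.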

[2] = read-out: Matrix Metallopeptidase 9 (MMP9), MMP9 (gene 4318); assay: BSK_KF3CT_MMP9: BioMAP Diversity Plus: KF3CT Assay for Matrix Metallopeptidase 9 (MMP9) Biomarker Activity (AID 2283074); conditions: primary human keratinocytes with fibroblasts; actives raise or lower the signal;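 for AC50: MMP9 protein level quantified by ELISA in the co-culture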
Summary of the method: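 Human keratinocyte/foreskin fibroblast co-culture; compound added; 24 h; MMP-9 by ELISA; bidirectional fit vs DMSO baseline.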

[3] = read-out: urokinase plasminogen activator (uPA), PLAU (gene 5328); assay: BSK_KF3CT_uPA: BioMAP Diversity Plus: KF3CT Assay for urokinase plasminogen activator (uPA) Biomarker Activity (AID 2283075); conditions: primary human keratinocytes with fibroblasts; actives raise or lower the signal
Summary of the method: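 ELISA readout of uPA, analyzed for signal gain or loss relative to DMSO, from a human primary keratinocyte–foreskin fibroblast co-culture measured 24 h after chemical treatment.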

[4] = read-out: CD40, CD40 (gene 958); assay: BSK_LPS_CD40: BioMAP Diversity Plus: LPS Assay for CD40 Biomarker Activity (AID 2283076); conditions: primary human HUVEC with PBMC; actives raise or lower the signal
Summary of the method: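 In the LPS system of human endothelial cells with peripheral blood mononuclear cells, CD40 levels were read by ELISA 24 h post-treatment. Signal changes in either direction were fitted against the DMSO baseline, with parallel SRB protein staining.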

[5] = read-out: E-selectin (Homo sapiens) (UniProt P16581); assay: BSK_LPS_Eselectin: BioMAP Diversity Plus: LPS Assay for Eselectin Biomarker Activity (AID 2283077); conditions: primary human HUVEC with PBMC; actives raise or lower the signal
Summary of the method: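 E-selectin ELISA on LPS-stimulated endothelial cell/PBMC co-cultures, read 24 h post-treatment; gains and losses fitted against DMSO. Parallel SRB staining (0.1% SRB after 10% TCA fixation, 560 nm) flags overt cytotoxicity.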

[6] = read-out: Interleukin-8 (IL8), CXCL8 (gene 3576); assay: BSK_LPS_IL8: BioMAP Diversity Plus: LPS Assay for Interleukin-8 (IL8) Biomarker Activity (AID 2283078); conditions: primary human HUVEC with PBMC; actives raise or lower the signal
Summary of the method: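 ELISA read-out of IL-8 after 24 h chemical treatment of LPS-activated endothelial/PBMC human primary co-cultures. Changes either up or down relative to DMSO; overt cytotoxicity checked by sulforhodamine B staining in parallel wells.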

[7] = BSK_LPS_SRB: Viability Assessment in the BioMAP Diversity Plus: LPS Assay (AID 2283079); conditions: primary human HUVEC with PBMC;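 note: total protein by sulforhodamine B absorbance as a cytotoxicity measure; measured one day after compound addition; fitted in both directions against DMSO so loss or gain of signal counts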
Summary of the method: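 SRB viability endpoint: cells fixed with 10% TCA, stained with 0.1% SRB, read at 560 nm, 24 h post-dose. HUVEC/PBMC co-culture; signal change in either direction scored relative to DMSO.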

[8] = read-out: Interleukin-1 alpha (IL1a), IL1A (gene 3552); assay: BSK_LPS_IL1a: BioMAP Diversity Plus: LPS Assay for Interleukin-1 alpha (IL1a) Biomarker Activity (AID 2283080); conditions: primary human HUVEC with PBMC; actives raise or lower the signal
Summary of the method: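 Readout is IL-1a level by ELISA, 24 h post-dose, fitted as gain or loss relative to DMSO. System: LPS-activated human primary co-culture of vascular endothelium and peripheral blood mononuclear cells, with parallel SRB total-protein cytotoxicity.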

[9] = read-out: Monocyte Chemoattractant Protein-1 (MCP1), CCL2 (gene 6347); assay: BSK_LPS_MCP1: BioMAP Diversity Plus: LPS Assay for Monocyte Chemoattractant Protein-1 (MCP1) Biomarker Activity (AID 2283081); conditions: primary human HUVEC with PBMC; actives raise or lower the signal;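 for AC50: secreted MCP-1 protein quantified by ELISA in culture supernatant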
Summary of the method: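 Secreted MCP-1 read by ELISA at 24 h post-dosing in an LPS-activated co-culture of endothelial cells with peripheral blood mononuclear cells. Fits run in both directions, DMSO as baseline; parallel SRB staining tracks overt cytotoxicity.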

[10] = BSK_LPS_PGE2: BioMAP Diversity Plus: LPS Assay for Prostaglandin E2 (PGE2) Biomarker Activity (AID 2283082); conditions: primary human HUVEC with PBMC; actives raise or lower the signal;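 for AC50: secreted prostaglandin E2 measured by ELISA in LPS-stimulated co-culture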
Summary of the method: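 HUVEC plus PBMC co-culture stimulated with LPS; secreted PGE2 quantified by ELISA 24 h after chemical dosing. Activity fitted bidirectionally against DMSO as negative control and baseline; parallel SRB total-protein staining served as cytotoxicity check.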

Measured: AC50

Chain of E-selectin (Homo sapiens) (P16581 whole entry, looked up): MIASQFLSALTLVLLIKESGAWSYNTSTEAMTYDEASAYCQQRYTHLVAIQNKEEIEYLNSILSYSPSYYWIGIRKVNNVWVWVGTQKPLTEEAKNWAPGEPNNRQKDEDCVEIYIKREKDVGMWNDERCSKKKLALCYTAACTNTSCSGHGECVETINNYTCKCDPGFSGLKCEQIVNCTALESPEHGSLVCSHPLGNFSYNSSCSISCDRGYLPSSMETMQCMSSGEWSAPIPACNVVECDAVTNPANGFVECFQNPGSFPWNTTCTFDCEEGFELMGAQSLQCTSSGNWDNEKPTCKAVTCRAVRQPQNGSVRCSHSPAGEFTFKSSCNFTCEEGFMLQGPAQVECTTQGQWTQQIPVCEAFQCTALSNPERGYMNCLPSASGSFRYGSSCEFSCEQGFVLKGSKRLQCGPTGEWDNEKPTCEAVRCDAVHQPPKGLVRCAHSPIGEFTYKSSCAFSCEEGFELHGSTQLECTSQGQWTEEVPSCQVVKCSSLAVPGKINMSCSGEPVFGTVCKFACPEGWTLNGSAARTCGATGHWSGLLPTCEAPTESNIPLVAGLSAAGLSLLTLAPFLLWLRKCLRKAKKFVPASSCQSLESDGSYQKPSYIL

CN(CCO)S(=O)(=O)C(F)(F)C(F)(F)C(F)(F)C(F)(F)C(F)(F)C(F)(F)C(F)(F)C(F)(F)F
inactive: [1] | [2] | [3] | [4] | [5] | [6] | [7] | [8] | [9] | [10]
active: [6] 4.94 µM

CCCCCCCCCCCCCCC
inactive: [1] | [2] | [3] | [4] | [5] | [6] | [7] | [8] | [9] | [10]

C=COC(=O)C(C)(C)CCCCCC
active: [1] 25900 nM | [2] 33 µM | [3] 28 µM | [4] 31.7 µM | [5] 30.6 µM | [6] 33.1 µM | [7] 34.6 µM | [8] 33.6 µM | [9] 31 µM
inactive: [10]

Oc1ccc(Cc2ccccc2O)cc1
inactive: [1] | [2] | [3] | [4] | [5] | [6] | [7] | [8] | [9]
active: [10] 1.77 µM and 3.97 µM

COC1=CC(=O)C[C@@H](C)[C@]12Oc1c(Cl)c(OC)cc(OC)c1C2=O
active: [1] 119 nM | [2] 0.572 µM
inactive: [3] | [4] | [5] | [6] | [7] | [8] | [9] | [10]

O=C1c2ccc(O)c(O)c2C(=O)c2c(O)ccc(O)c21
inactive: [1] | [2] | [3] | [4] | [5] | [6] | [7] | [8] | [9] | [10]

O=P(O)(O)CCC(F)(F)C(F)(F)C(F)(F)C(F)(F)C(F)(F)C(F)(F)F
inactive: [1] | [2] | [3] | [4] | [5] | [6] | [7] | [8] | [9] | [10]

Clc1ccc(Nc2nnc(Cc3ccncc3)c3ccccc23)cc1
inactive: [1] | [3] | [4] | [5] | [6] | [7] | [8] | [9] | [10]
active: [2] 7.58 µM

CC1=NN(c2ccccc2)C(=O)C1
inactive: [1] | [2] | [3] | [4] | [5] | [6] | [7] | [8] | [9] | [10]

O=C(O)CCC(F)(F)C(F)(F)C(F)(F)C(F)(F)C(F)(F)F
inactive: [1] | [2] | [3] | [4] | [5] | [6] | [7] | [8] | [9] | [10]
active: [6] 5.95 µM

COc1cc(OC)nc(NC(=O)NS(=O)(=O)Nc2ccccc2C(=O)N(C)C)n1
inactive: [1] | [2] | [3] | [4] | [5] | [7] | [9] | [10]
active: [6] 0.055 µM | [8] 0.0637 µM

O=C1NS(=O)(=O)c2ccccc21
inactive: [1] | [2] | [3] | [4] | [5] | [6] | [7] | [8] | [9] | [10]

O=C(c1ccccc1)c1ccccc1
inactive: [1] | [2] | [3] | [4] | [5] | [6] | [7] | [8] | [9]
active: [10] 0.569 µM

CCCCC(CC)C(=O)O (centres undefined)
inactive: [1] | [2] | [3] | [4] | [5] | [6] | [7] | [8] | [9] | [10]

Cc1[nH]nc2c1N=C(c1ccccc1Cl)c1cc([N+](=O)[O-])ccc1N2
inactive: [1] | [3]
active: [2] 4.48 µM | [4] 4.82 µM | [5] 6.04 µM | [6] 7.23 µM | [7] 2.08 µM | [8] 4.2 µM | [9] 5.17 µM | [10] 2.36 µM

COCN(COC)c1nc(N(COC)COC)nc(N(COC)COC)n1
inactive: [1] | [2] | [3] | [4] | [5] | [6] | [7] | [8] | [9] | [10]

O=S(=O)(O)C(F)(F)C(F)(F)C(F)(F)C(F)(F)C(F)(F)C(F)(F)C(F)(F)C(F)(F)C(F)(F)C(F)(F)F
inactive: [1] | [3] | [7] | [8] | [9] | [10]
active: [2] 11.9 µM and 5.3 µM | [4] 13.3 µM and 16.5 µM | [5] 24.7 µM and 768 nM | [6] 23.4 µM and 20.3 µM | [8] 19.4 µM | [9] 6.6 µM

CN(Cc1cnc2nc(N)nc(N)c2n1)c1ccc(C(=O)N[C@@H](CCC(=O)O)C(=O)O)cc1
inactive: [1] | [2] | [3] | [4] | [5] | [6] | [7] | [8] | [9] | [10]
active: [3] 4.77 µM | [9] 0.1 µM

C=CC(C)(CCC=C(C)C)OC(C)=O (centres undefined)
active: [2] 30.4 µM | [3] 31.2 µM
inactive: [1] | [4] | [5] | [6] | [7] | [8] | [9] | [10]

O=P(O)(O)CCC(F)(F)C(F)(F)C(F)(F)C(F)(F)C(F)(F)C(F)(F)C(F)(F)C(F)(F)F
inactive: [1] | [2] | [3] | [4] | [5] | [6] | [7] | [8] | [9] | [10]
active: [4] 30 µM | [7] 35.3 µM | [10] 30 µM

CN(C)c1ccc(C(=C2C=CC(=[N+](C)C)C=C2)c2ccccc2)cc1
active: [1] 699 nM | [2] 0.0207 µM | [3] 0.465 µM | [4] 0.0133 µM | [5] 0.0082 µM | [7] 0.149 µM | [8] 0.00944 µM | [9] 0.0133 µM | [10] 0.0082 µM
inactive: [6]

Cc1cccc2c1ccc1ccccc12
inactive: [1] | [2] | [3] | [4] | [5] | [6] | [7] | [8] | [9] | [10]

CCC(C)c1ccccc1O (centres undefined)
active: [10] 3.28 µM
inactive: [1] | [2] | [3] | [4] | [5] | [6] | [7] | [8] | [9]

CCCCCCCCCCCC
active: [1] 6.76 µM and 8.48 µM | [2] 6.78 µM and 7.3 µM | [3] 11.1 µM | [4] 20 µM | [5] 30.5 µM and 32.7 µM | [6] 33.1 µM and 30.7 µM | [8] 14.4 µM and 29.6 µM | [9] 36.3 µM | [10] 12.9 µM and 14 µM
inactive: [4] | [7] | [9]

O=C(CC(=O)C(F)(F)C(F)(F)C(F)(F)F)c1cccs1
inactive: [1] | [3] | [4] | [5] | [6] | [8] | [10]
active: [2] 2.38 µM and 4.67 µM | [4] 22.9 µM | [7] 26.4 µM and 37.3 µM | [9] 30 µM and 40.4 µM

Oc1cc2ccccc2cc1O
inactive: [1] | [2] | [3] | [4] | [5] | [6] | [7] | [8] | [9] | [10]

O=C(O)CCC(F)(F)C(F)(F)C(F)(F)C(F)(F)C(F)(F)C(F)(F)F
active: [4] 15.6 µM | [6] 30 µM and 51.1 µM and 38.9 µM | [8] 12.9 µM and 30 µM
inactive: [1] | [2] | [3] | [4] | [5] | [7] | [8] | [9] | [10]
